Assay results from PubChem BioAssay AID1852 (Sanford-Burnham Center for Chemical Genomics, 2009).
The campaign covered roughly 2,500 compounds. About 1,100 (44%) were called active. So high a share suggests a set chosen from earlier hits. Some of the results follow. A number with no mark means an inactive call.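 Rule for the calls: active = inhibition above 50% at 4 µM in the single-point screen; inactive = inhibition of 50% or less.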

Experiment: blockers of TNF-a NF-kB luciferase induction – cell-based, HEK293T NF-kB-Luc, luminescence, selectivity assay for NOD1/NOD2 signaling inhibitor project, primary screen (AID 1852)
Conditions: TNF-a induced, 14 h, at 4 µM, stronger effect = higher value

Row | SMILES | inhibition
1 | Cc1csc2c(N3CCN(C(=O)Nc4ccc(Cl)c(Cl)c4)CC3)ncnc12 | 52.5% (active)
2 | COc1cccc(C(=O)/C=C/Nc2ccc(S(=O)(=O)Nc3cccc(C(C)=O)c3)cc2)c1 | 46.2%
3 | Clc1cccc(Cl)c1CON/C=N/c1ncnc2sccc12 | 15.1%
4 | CCn1c(=O)c([N+](=O)[O-])c(N2CCN(Cc3ccc4c(c3)OCO4)CC2)c2ccccc21 | 38.9%
5 | N#Cc1cccc(NC(=O)Cn2cnc(S(=O)(=O)N3CCc4ccccc43)c2)c1 | 8.2%
6 | O=C(Nc1nc2ccccc2n1CCOc1ccc(Cl)cc1)c1ccco1 | 102% (active)
7 | C/C(=N\NC(=O)c1ccc(F)cc1)c1ccccn1 | 106% (active)
8 | C=CCSc1nsc(NC(=O)Nc2cccc(C(C)=O)c2)n1 | 85.2% (active)
9 | S=C(Nc1ccc(Oc2ccccc2)cc1)N1CCN(c2ccccn2)CC1 | 21%
10 | O=C(Nc1nc2cc3c(cc2s1)OCCO3)c1ccco1 | -31%
11 | O=c1[nH]c(-c2ccccn2)nc2sc(-c3ccccc3)cc12 | 97.3% (active)
12 | C/C(=N\NC(=O)COc1ccccc1-c1ccccc1)c1ccccn1 | 106% (active)
13 | Cc1ccnc(NC(=O)CSc2cc(=O)n(C)c3ccccc23)c1 | 86.3% (active)
14 | O=C(NC(=S)N(CCCCO)C1CCCCC1)c1sc2ccccc2c1Cl | 104% (active)
15 | C[C@@H](C(=O)Nc1ccc2ccccc2c1)[C@@H]1C[C@@]1(C)[C@@H](NC(=O)c1cnccn1)c1ccccc1 | -2.6%
16 | O=C(Nc1ccc(S(=O)(=O)N2CCCC2)cc1)c1ccc(Br)o1 | 6%
17 | COc1ccccc1N1CCN(c2nc(C)nc3c2oc2ccccc23)CC1 | 68.6% (active)
18 | O=[N+]([O-])c1ccccc1S(=O)(=O)Nc1cccc2cccnc12 | 35%
19 | Cn1cnnc1Sc1ccc(/C=C/C(=O)c2ccc(O)cc2)cc1[N+](=O)[O-] | 6.7%
20 | Cc1oc2c(F)c(F)c(F)c(F)c2c1S(=O)(=O)Nc1cccc(C(F)(F)F)c1 | 87.4% (active)
21 | O=C(NC(Nc1nc2ccc([N+](=O)[O-])cc2s1)(C(F)(F)F)C(F)(F)F)c1ccccc1Cl | 85% (active)
22 | O=C(N/N=C/c1ccccn1)c1cc(-c2ccc(Cl)cc2)nc2ccccc12 | 104% (active)
23 | Cc1cc(-c2ccc(C)c(S(=O)(=O)N3CCN(c4ccc([N+](=O)[O-])cc4)CC3)c2)on1 | 16.8%
24 | CC(=O)NC(c1ccc(C)cc1)c1cc([N+](=O)[O-])c2cccnc2c1O (stereo not drawn) | 76.4% (active)
25 | Cc1c(C(C)NC(=O)c2cc(COc3cccc4cnccc34)on2)cnn1C (stereo not drawn) | 53.8% (active)

Row | SMILES | inhibition
26 | CN(C)S(=O)(=O)Oc1cccc(C(=O)Nc2ccc(Cl)c(Cl)c2)c1 | -28.2%
27 | CCSc1nnc(Cc2cc(=O)[nH]c(=O)[nH]2)n1-c1cc(C)ccc1C | 16.9%
28 | COc1ccccc1Nc1nc(N)nc(CCl)n1 | 28%
29 | COc1ccc2c(c1)c(C(C)=O)c(C)n2-c1ccc(C(C)=O)cc1 | 71.3% (active)
30 | COC(=O)c1ccc2c(c1O)C(=O)c1ccccc1C2=O | -53.2%
31 | O=C(CCl)NC(Cc1ccccc1)c1ccccc1 (stereo not drawn) | 21.3%
32 | O=c1c2cc(Br)ccc2nc(-c2cccc(C(F)(F)F)c2)n1O | 65% (active)
33 | CC(=O)NC(=C(Cl)Cl)S(=O)(=O)c1ccccc1 | 42.6%
34 | COc1cc(CNc2ccc3[nH]c(=O)[nH]c3c2)ccc1OCc1c(F)cccc1Cl | 49.2%
35 | O=C(OCn1ncc(Br)c(Br)c1=O)c1c(F)cccc1F | 82.5% (active)
36 | CC(=O)N(c1ccccc1Cl)S(=O)(=O)c1ccc(Cl)cc1 | 9.8%
37 | COc1cc2ncnc(NCCc3ccccc3)c2cc1OC | 4.6%
38 | COC(=O)C(=Cc1ccc(OCc2ccc([N+](=O)[O-])cc2)c(OC)c1)C(=O)OC | 18%
39 | C=CCC1(CC=C)CCCN1C(=O)c1cc(COc2cncc(Cl)c2)on1 | 19.5%
40 | Cc1ccc(/C=C2\SC(=S)N(CCCC(=O)NNC(=O)c3ccccc3O)C2=O)cc1 | 67.9% (active)
41 | Cc1nc2ccc(NC(=O)c3cc(S(=O)(=O)N(C)c4ccccc4)ccc3Cl)cc2s1 | 54.6% (active)
42 | COc1ccc(C(=O)c2c(C(F)(F)F)oc3c2C(=O)c2ccccc2C3=O)cc1OC | 102% (active)
43 | Cc1cccc(Sc2c(C=O)c3ccccc3n2C)c1 | 60.5% (active)
44 | S=C(NNc1ccnc2cc(Cl)ccc12)Nc1ccccc1Cl | 64.6% (active)
45 | COc1ccccc1CNC(=O)C1CCN(C(=O)[C@@H]2Cc3ccccc3CN2)CC1 | 14.5%
46 | C/C(=N\NC(=O)c1ccccc1F)c1ccccn1 | 49.5%
47 | Cc1ccnn1CCC(=O)N1CCCC(Nc2ccc(F)c(F)c2)C1 (stereo not drawn) | 21.6%
48 | O=c1c2cc(Cl)ccc2nc(-c2ccc(Cl)c(Cl)c2)n1O | 74.1% (active)
49 | Cn1ncc2c(N3CCN(c4ccc(Cl)c(Cl)c4)CC3)ncnc21 | 104% (active)
50 | C(=N\c1ncnc2sccc12)/NOCc1ccccc1 | 28.6%

Row | SMILES | inhibition
51 | C=CCSc1nsc(NC(=O)Nc2ccc(F)cc2)n1 | 43.4%
52 | CCN1CCN(S(=O)(=O)c2c(C)cc(C)cc2C)CC1 | 54.2% (active)
53 | CCOC(=O)c1sc(NC(=O)CSc2nc3c(cc2C#N)CCCCCC3)c(C#N)c1C | 52.1% (active)
54 | CN(C)S(=O)(=O)c1ccc(C(=O)Nc2nc(-c3cc4ccccc4o3)cs2)cc1 | 36.3%
55 | C/C(=N\Nc1ncnc2sc(C)c(C)c12)c1ccccn1 | 103% (active)
56 | COc1ccc(C(=O)N/N=C(\c2ccccc2)c2ccccn2)cc1 | 46.3%
57 | COc1ccc(-c2n(Cc3ccccc3)c3ccccc3[n+]2Cc2ccccc2)cc1 | 53.1% (active)
58 | COc1cc([N+](=O)[O-])cc(/C=C2/SC(=S)N(Cc3ccccc3)C2=O)c1O | 81.1% (active)
59 | Cc1ccc(Nc2c([N+](=O)[O-])c(=O)oc3ccccc23)cc1C | 6.4%
60 | CC[C@@]1(O)C(=O)OCc2c1cc1n(c2=O)Cc2cc3c(N)cccc3nc2-1 | 88.3% (active)
61 | CC(=O)NC(c1ccco1)c1ccc2cccnc2c1O (stereo not drawn) | 26.6%
62 | CCc1ccc(S(=O)(=O)Nc2cc(SCC(=O)O)c(O)c3ccccc23)cc1 | 8%
63 | Cc1ccc(C)c(OCc2cc(C(=O)NC3CCN(Cc4ccccc4)CC3)no2)c1 | 22.7%
64 | CC1=CCCC(C)(C)C1/C=C/C(C)=N/NC(=O)c1ccncc1 (stereo not drawn) | 59.7% (active)
65 | CC(C(=O)Nc1cccc([N+](=O)[O-])c1)N(c1ccccc1)S(C)(=O)=O (stereo not drawn) | -12.9%
66 | COc1ccc(NS(=O)(=O)c2ccc(-c3cnc(C4CC4)o3)cc2)cc1OC | 38.9%
67 | CC(NC(=O)OC(C)(C)C)C(=O)Oc1cc2oc(=O)cc(-c3ccccc3)c2cc1Cl (stereo not drawn) | 84.3% (active)
68 | CC1Cc2ccccc2N1S(=O)(=O)c1cccc(C(=O)N2CCN(c3ncccn3)CC2)c1 (stereo not drawn) | 58.4% (active)
69 | Cc1ccc2nc(NC(=O)CSCC(=O)OCC(=O)c3ccc(Br)cc3)sc2c1 | 75.2% (active)
70 | COc1ccc(-[n+]2c(C)cc(/C=C3\Sc4ccccc4N3C)cc2C)cc1 | 67% (active)
71 | Cc1cc(Cl)c(S(=O)(=O)N2CCN(c3ccc(F)cc3)CC2)cc1OCC(=O)NC1CCCCC1 | 69.7% (active)
72 | CC(C)c1ccc(-c2nnn(CCC(=O)O)n2)cc1 | 49.4%
73 | COc1ccc(CCNc2ncnc3sccc23)cc1OC | 60.1% (active)
74 | CCOc1ccc(NC(=O)Nc2ccc3c(c2)N(C)C(=O)CS3)cc1 | 14.3%
75 | C[C@H]1O[C@@H](O[C@H]2[C@@H](O)C[C@H](O[C@H]3[C@@H](O)C[C@H](O[C@H]4CC[C@@]5(C)[C@H](CC[C@@H]6[C@@H]5C[C@@H](O)[C@]5(C)[C@@H](C7=CC(=O)OC7)CC[C@]65O)C4)O[C@@H]3C)O[C@@H]2C)C[C@H](O)[C@@H]1O | 104% (active)

Row | SMILES | inhibition
76 | CC(C)C(=O)N1CCN(c2nc(-c3ccc(Cl)cc3)cs2)CC1 | -37.6%
77 | O=C(O)CSc1cc(NS(=O)(=O)c2ccc(Cl)cc2)c2ccccc2c1O | 93.9% (active)
78 | N#C/C(=C(/O)COC(=O)CSc1ccc(Cl)cc1)c1nc2ccccc2[nH]1 | 93.2% (active)
79 | COc1cc(/C=C2\C(=N)N3N=C(S(C)(=O)=O)SC3=NC2=O)ccc1OCCOc1ccc(C)cc1 | -39.5%
80 | c1csc(Cc2nn3c(-c4ccncc4)nnc3s2)c1 | 42.2%
81 | COc1cccc(/C=C/c2ccc3ccccc3n2)c1OC(C)=O | -25.7%
82 | O=C(c1cn(-c2ccccc2)nc1-c1ccccc1)n1nnc2ccccc21 | 27.6%
83 | NC(=O)c1sc2nc3c(c(-c4ccccc4)c2c1N)CCC3 | 96.6% (active)
84 | O=[N+]([O-])c1cccc(/C=N\N=C2c3ccccc3-c3ccccc32)c1O | 7.7%
85 | CN(C)S(=O)(=O)N1CCC(Oc2cccc(C(=O)NC3CCCCCC3)c2)CC1 | 54% (active)
86 | O=C(COc1ccc(Br)cc1)Nc1ccc(Cc2ccncc2)cc1 | 64.1% (active)
87 | COc1ccc(-c2cc(C(=O)NCCCN3CCOCC3)on2)cc1OC | 6%
88 | CCOc1ccccc1CNC(=O)Cn1nc(C)c2c(C)n(-c3ccc(C)cc3)nc2c1=O | 55% (active)
89 | O=C(CCc1nnc(-c2ccc(-c3ccccc3)cc2)o1)N1CCCCC1 | -6.8%
90 | CCOc1ccc(NS(=O)(=O)c2cc(Cl)ccc2OC)cc1 | 10.6%
91 | Nc1ncnc(Sc2ccc(Cl)cc2)c1[N+](=O)[O-] | 1%
92 | Cc1nonc1C(=O)N/N=C/c1ccc([N+](=O)[O-])o1 | 46%
93 | COc1cccc(Cn2c(NCc3cccnc3)nc3c2c(=O)n(C)c(=O)n3C)c1 | 37.8%
94 | CC1C/C(=C/c2ccncc2)C(=O)/C(=C/c2ccncc2)C1 (stereo not drawn) | 106% (active)
95 | CC1CCN(C(=O)c2ccc(S(=O)(=O)Cc3cc(F)ccc3F)c([N+](=O)[O-])c2)CC1 | 50.4% (active)
96 | Nc1nc(N)c2cc(Sc3ccc4ccccc4c3)ccc2n1 | 51.9% (active)
97 | CNC(=S)N(CCc1c(C)[nH]c2ccc(Cl)cc12)Cc1cc(OC)c(OC)c(OC)c1 | 36.1%
98 | Cc1cc([N+](=O)[O-])ccc1-c1ccc(/C=N/NC(=O)c2ccc(Br)o2)o1 | -0.2%
